Where “and” joins values, the source holds several entries; their conditions need not be identical. Equal entries are not always repeated. The panel holds about 83,000 compounds, 20% with a hit somewhere; the sample as a whole holds those more often.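 Negative percent growth values reflect cell death: -40 means 40% of the cells present at the start died, and -100 means all died.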 Unmarked numbers belong to inactive results. Calls of active or inactive are those of the source. How the source made its calls: active means growth percent below 10; inactive means the rest.
System: SW-620 colon
Test: NCI-60 one-dose screen, 48 h (100 = growth as untreated, 0 = no growth, -100 = all killed)
Settings: 10 µM

How did the growth turn out when CCN(Cc1ccccc1)c1ccc(/C=C2\COc3ccccc3C2=O)cc1 was run?
The growth was 87.4%.

For CC(=O)/C=C/c1ccc(OCc2ccc(C(C)(C)C)cc2)cc1, which growth is on record?
The growth was 72.1%.

Which growth does the source give for CC(=O)/C=C/c1ccc(N(CCO)Cc2ccc(C(C)(C)C)cc2)cc1 here?
Its growth is 83.9%.

For O=C(/C=C/c1cccc(Oc2ccc(Cl)cc2)c1)c1ccccc1, which growth is on record?
The growth was 19.7%.

COc1ccc(C(=O)/C=C/c2ccc(OCc3cccc(C(F)(F)F)c3)c(OC)c2)cc1OC was tested. Which growth did it give?
The growth was 59.1%.

How did the growth turn out when CC(=O)/C=C/c1ccc(OCc2ccc(Cl)cc2)cc1 was run?
The growth was 104%.

COc1ccc(C(=O)/C=C/c2ccc(OCc3ccc(Cl)cc3)cc2)cc1OC was tested. Which growth did it give?
The growth was 103%.

With CC(=O)/C=C/c1ccc(N(C)Cc2ccc(C(C)(C)C)cc2)cc1 as the compound, how does the growth read?
Its growth is 88.5%.

Same assay, conditions: 10 µM unless noted

CCOC(=O)c1ccc(Nc2ncnc3c2cnn3-c2cccc(F)c2)cc1 was tested. Which growth did it give?
The growth was 99.8%.

For O=S(=O)(O)c1ccc(N=Nc2ccc(N=Nc3cccc4ccccc34)c(S(=O)(=O)O)c2)cc1, which growth is on record?
Its growth is 96.2%.

How did the growth turn out when CC[C@@H]1NC(=O)[C@H]([C@H](O)[C@H](C)C/C=C/c2ccc(CN3C(=O)C(C)=C(C)C3=O)cc2)N(C)C(=O)[C@H](C(C)C)N(C)C(=O)[C@H](CC(C)C)N(C)C(=O)[C@H](CC(C)C)N(C)C(=O)[C@@H](C)NC(=O)[C@H](C)NC(=O)[C@H](CC(C)C)N(C)C(=O)[C@H](C(C)C)NC(=O)[C@H](CC(C)C)N(C)C(=O)CN(C)C1=O was run?
Its growth is 97.7%.

COc1nc(=O)n(C2C=CC(=O)O2)cc1F (configuration not stated) was tested. Which growth did it give?
The growth was 46.3%.

Which growth does the source give for COc1ccc(-c2csc(NC(=O)CN3CCN(CCO)CC3)n2)cc1NS(=O)(=O)c1cccc2c(N(C)C)cccc12 here?
Its growth is 84.1%.

With O=C1/C(=C/c2ccc(-c3cccc(C(F)(F)F)c3)o2)SC(=S)N1CCc1ccc(O)cc1 as the compound, how does the growth read?
The growth was 86.1%.

Which growth does the source give for BrC1=C(Br)C(Br)(Br)C(Br)=C1Br here?
Its growth is 80.1%.

Which growth does the source give for OCc1cc(CN2CCCCC2)c(O)c2ncccc12 here?
Its growth is 39.7%.

COc1ccc(C2=C(CN)C(O)NC(=NCC(=O)c3ccc4ccccc4c3)N2)cc1 (configuration not stated) was tested. Which growth did it give?
The growth was 112%.

For N#CSc1c[nH]c2ccc(/C=C/C(=O)/C=C(/C=C/c3ccc4[nH]cc(SC#N)c4c3)OB(F)F)cc12, which growth is on record?
Its growth is 2.13% (active).

COc1ccc(Oc2nc(Nc3ccc(N4CCOCC4)cc3)ncc2NC(=O)c2cc(OC)cc(OC)c2)cc1 was tested. Which growth did it give?
Its growth is 71.4%.

For COc1ccc2c(c1)oc1c(C)c3c(c(C)c12)C(=O)N(Nc1ccccc1)C3=O, which growth is on record?
Its growth is 110%.

How did the growth turn out when COc1ccc(/C=C2/C(=O)N=C3N2NC(c2ccccc2)=CN3c2ccccc2)cc1 was run?
The growth was 101%.

O=C1/C(=C/c2ccccc2[N+](=O)[O-])Cc2ccccc21 was tested. Which growth did it give?
Its growth is -56.2% (active) and -45.4% (active).

COc1ccc2c(c1)CCNC21C(=O)Nc2c(Br)cc(Br)cc21 (configuration not stated) was tested. Which growth did it give?
The growth was 97.4%.

Which growth does the source give for O=C(N/N=C/c1ccc(O)cc1O)c1cccc(Nc2ccnc(C(F)(F)F)c2)c1 here?
The growth was 35.7%.

O=C(c1cccc(Br)c1)N1CCN(c2ccnc3cc(Cl)ccc23)CC1 was tested. Which growth did it give?
Its growth is 101%.

With CCCCCC#CC1OC23CCCCC2C(C#N)(C(=N)O3)C1(C#N)C#N (configuration not stated) as the compound, how does the growth read?
Its growth is 95.5%.

Which growth does the source give for COc1ccc(-c2c[nH]c(C(=O)O)c2-c2cc(OC)c(OC)c(OC)c2)cc1 here?
Its growth is 23.6%.

How did the growth turn out when NC(N)=NC(N)=NCCCc1ccco1 was run?
Its growth is 94.5%.

CN1Cn2c(ccc2C(F)(F)F)C(=O)CS1(=O)=O was tested. Which growth did it give?
The growth was 104%.

With CCCc1cc(C(N)=S)ccn1 as the compound, how does the growth read?
Its growth is 107%.

With C#CCn1cnc2cnc(Nc3cccc(NC(=O)CCl)c3)nc21 as the compound, how does the growth read?
The growth was 0.405% [6.25 µM] (active).

For CC1=C2[C@@H](CC1)[C@]1(C)O[C@@](C3CC3)(C[C@H]1OC(=O)CO)[C@H]2OC(=O)/C=C/c1ccccc1, which growth is on record?
The growth was 103%.

How did the growth turn out when CCCn1nc(C(=O)N2CCCCC2)c2c1CCC(N1CCC(c3ccncc3)CC1)C2 (configuration not stated) was run?
The growth was 104%.

Cc1c(O)c(O)cc2c3c(oc12)CC(c1ccc2c(c1)OCO2)CC3=O (configuration not stated) was tested. Which growth did it give?
Its growth is 81.7%.

With COc1ccc(Nc2nn3c(SCC(=O)c4ccc(C)cc4)nnc3s2)cc1 as the compound, how does the growth read?
The growth was 98.1%.

Which growth does the source give for N#Cc1c(-c2cccc(F)c2)cc(-c2cccnc2)[nH]c1=O here?
Its growth is 110%.

How did the growth turn out when O=[N+]([O-])c1ccc2[nH]c3nccc(NCc4cccc(Cl)c4)c3c2c1 was run?
Its growth is 63.6%.

— PubChem BioAssay (NCI)
